The list is a sample of the results.
aSyn UTR act = Activators via SNCA 5'UTR binding, MLPCN; 300,000 compounds, 7.1% hits; activity score, % (tested at 7.5 µM), hits read low; alpha-synuclein 5'UTR reporter, activators screen; AID 1814; in the data active = activity score below about -60%
* = called active by the depositor.

SMILES | aSyn UTR act
CC[C@@H](C(=O)[C@@H](C)[C@@H](O)[C@H](C)CCc1ccc(C)c(O)c1C(=O)O)[C@H]1O[C@](CC)([C@H]2CC[C@](O)(CC)[C@H](C)O2)C[C@@H]1C | 100
Cc1nc(NC(=O)c2ccccc2)nc2cc3c(cc12)OCO3 | -127*
COC(=O)c1ccc(OCC(=O)c2ccccc2)cc1 | -133*
O=C(Oc1ccc(-c2cnc3ccccc3n2)cc1)c1ccco1 | -81*
Cc1ccccc1/C(N)=N/OC(=O)c1ccc(F)cc1 | -177*
Cc1cc(/C=C2\SC(=S)N(Cc3ccco3)C2=O)c(C)n1-c1cccnc1 | -181*
CCn1c(CNc2ccc(OC)cc2)nnc1SCC(=O)N1CCCc2ccccc21 | -70*
O=[N+]([O-])c1ccc(O)c(/C=N/Nc2ccccc2Cl)c1 | -85*
COc1ccc(-c2cc3nc4c(c(=O)n3[nH]2)CCC4)cc1 | -158*
O=C(C#Cc1ccccc1)Nc1ccc(F)cc1 | -195*
Cc1cnc(NC(=O)COc2ccccc2Cl)s1 | 82
CC1CC(C)(C)Nc2ccc(OC(=O)c3ccco3)cc21 (stereo unspecified) | 70
COC(=O)c1ccccc1NC(=O)NCCc1ccccc1OC | -134*
Cc1cccc2cc(/C=N/Nc3ccc(C(=O)O)cc3)c(Cl)nc12 | -197*
O=C(Nc1ccc(-c2csc(Nc3ccccc3)n2)cc1)c1ccccc1 | -87*
Cc1cc(C(=O)CSc2nc3ccccc3o2)c(C)n1CC1CCCO1 (stereo unspecified) | -138*
COc1ccc2oc(=N)c(C(=O)Nc3cccc(C)c3C)cc2c1 | -158*
CCC(N=c1cc(-c2ccc(OC)cc2)oc2ccc(C)cc12)C(=O)O (stereo unspecified) | -120*
Cc1ccccc1-c1nc2cc(Cl)ccc2o1 | -183*
Cc1cc2nc(-c3cccnc3SCC(=O)NCc3ccco3)[nH]c2cc1C | -145*
CC(C)c1nc(C#N)c(NN)o1 | -127*
COCCn1c(C)cc(C(=O)COC(=O)c2n[nH]c3ccccc23)c1C | 81
O=C1C(Nc2ccccc2)=C2CCCC=C2N1c1ccccc1 | -163*
O=C(/C(=C\c1ccccc1)c1nc2ccccc2[nH]1)c1ccc(Cl)cc1 | -228*
O=C(CSc1nncs1)Nc1ccc2c(c1)OCCO2 | -102*
SMILES | aSyn UTR act
CCN1C(=O)C(=Cc2cccc(OC)c2Oc2ccc([N+](=O)[O-])cc2[N+](=O)[O-])SC1=S | 80
O=[N+]([O-])c1ccc(S(=O)(=O)Nc2cccc(-c3ccc(N4CCOCC4)nn3)c2)cc1 | -83*
Cc1ccc(Cn2c(SCc3cccnc3)nc3c2c(=O)n(C)c(=O)n3C)cc1 | 54
CC(C)(C)c1ccc(C(=O)N2CCCC2)s1 | -64*
O=C(/C=C/c1ccco1)NCCc1ccccc1 | -126*
OCc1ccc(N=Nc2ccccc2)cc1 | -84*
CCC(=O)Nc1cccc(C(=O)/C=C/c2ccccc2)c1 | -208*
O=S1(=O)C=C(Sc2nnc(-c3ccccc3)o2)c2ccccc21 | -118*
C=CCn1c(O)c(N=NC(=S)Nc2ccc(OC)cc2)c2ccccc21 | 84
O=C(CCc1nnc(CCCc2ccccc2)o1)NC(C1CC1)C1CC1 | -146*
COc1ccc(NC(=O)c2cccnn2)cc1 | -97*
CCCn1c(SCc2nc3ccccc3s2)n[nH]c1=O | -165*
O=C(O)c1ccccc1C(=O)Nc1ccc(-c2csc(-c3ccccc3)n2)cc1 | -64*
CC(=O)c1cccc(NC(=O)c2ccc3c(Cl)c4c(nc3c2)CCCC4)c1 | -83*
CCC(=O)Nc1c(C(=O)Nc2ccc3c(c2)OCCO3)oc2ccccc12 | -143*
Nc1nc(Nc2cccc(F)c2)nc2ccccc12 | -196*
CCOC(=O)c1csc(NC(=O)C2=COCCO2)n1 | -87*
COc1ccc(/C=C/C(=O)O/N=C(\N)c2ccccc2)cc1OC | -138*
CN(C)CCCn1cnc2c(c1=N)C(c1ccccc1)c1ccc3ccccc3c1O2 (stereo unspecified) | 90
Cc1ccc2cc(CN(CCN(C)C)C(=O)Nc3ccc(Cl)cc3)c(=O)[nH]c2c1 | -83*
Cc1nc(C(=O)Nc2ccccc2)sc1C(=O)Nc1ccccc1 | -166*
CN1CCC(=O)N([C@H](CSc2ccc(Br)cc2)c2ccccc2)CC1 | -104*
Nc1c(C(=O)Nc2ccc(Cl)cc2)oc2ccccc12 | -253*
CCC(=O)Nc1ccc(-c2cc3ccccc3oc2=O)cc1 | 54
Cc1nn(-c2ccccc2)c2sc(C(=O)NC3CC3)cc12 | -100*
SMILES | aSyn UTR act
O=C(Nc1ccccc1O)c1ccc(C(=O)c2ccccc2)o1 | -96*
Cn1nccc1C(=O)N/N=C/c1ccccc1[N+](=O)[O-] | -89*
Cc1nc2ccc(NC(=O)c3ccc([N+](=O)[O-])cc3)cc2[nH]1 | -106*
Cc1ccc2c3c([nH]c2c1C)-c1nonc1CC3 | -107*
O=[N+]([O-])/C(C(Cl)=C(Cl)Cl)=C(/Sc1ccccc1)N1CCCCC1 | -78*
O=C(Nc1ccc2c(c1)nc1n2CCN(Cc2ccccc2)C1)c1cccs1 | -91*
Oc1c(N=NC(=S)Nc2ccccc2F)c2ccccc2n1Cc1ccccc1F | 87
CCN=C1S/C(=C\c2cn(CC(=O)NCc3ccco3)c3ccccc23)C(=O)N1CC | 65
c1ccc(-c2ccc(OCCOCCn3cncn3)cc2)cc1 | -175*
Cc1ccc(NC(=O)CCc2c(C)nn(-c3ccc(N4CCOCC4)nn3)c2C)cc1F | -86*
Fc1ccc(Nc2nc(-c3cccnc3)cs2)cc1 | -265*
CCCSc1nnc(Nc2ccccc2C)s1 | -96*
COc1ccc(OC)c(Cc2nnc(CCC(=O)N3CCN(C4CCCC4)CC3)o2)c1 | -74*
O=C(O)c1ccc(N/N=C/c2ccc(OC(=O)c3cccc(Cl)c3)cc2)cc1 | 76
Cc1ccc(NC(=O)CCCc2ccccc2)nc1 | -100*
CCn1cc([N+](=O)[O-])c(C(=O)Nc2ccc3c(c2)OCCO3)n1 | -69*
CN(C)/C=C1\C(=O)N(c2ccc(Cl)c(Cl)c2)CS1(=O)=O | -81*
COc1cccc(CCNC(=O)c2ccc(C#N)cc2)c1 | -63*
O=C(Nc1ccc(N2CCOCC2)c(Cl)c1)c1ccc(Cl)cc1 | -126*
CCc1c(C)c2ccc(OCC(=O)OC(C)C)c(C)c2oc1=O | -107*
CC(=O)n1c2c(c3ccccc31)OC(N)=C(C#N)C2c1ccc(C(C)C)cc1 (stereo unspecified) | -118*
COc1ccc(C(=O)Cc2nnc(C)s2)cc1 | -99*
CCCNC(=O)CCn1nc(-c2ccc(Cl)cc2)c2ccccc2c1=O | 82
COc1ccc(C2CC2/C(=N/O)c2ccccn2)cc1 (stereo unspecified) | -86*
Cc1ccsc1/C=N/Nc1nc2ccccc2s1 | -148*
SMILES | aSyn UTR act
Cc1nc(Nc2ccccc2)sc1C | -112*
COc1ccc2cc(C3CC(c4cccs4)=NN3S(C)(=O)=O)c(Cl)nc2c1 (stereo unspecified) | -62*
COc1ccc(OC)c(NC(=O)c2ccc(-c3csc(C)n3)cc2)c1 | -84*
Cc1ccc(-n2c(C)c(C)c3c(NCCCO)ncnc32)cc1 | -165*
O=C(c1cc(-c2ccco2)on1)N1CCCc2ccccc21 | -69*
COc1ccc2nc(NC(=S)NC(=O)c3ccco3)sc2c1 | -133*
Cc1cccc(NC(=O)c2cnn3ccccc23)c1C | -85*
COc1ccc(OC)c(Cc2nnc(CCC(=O)NC3CCCCCCC3)o2)c1 | -118*
O=C(Nc1ccc(C(=O)c2ccccc2)cc1)c1ccccc1 | -189*
Nc1ccccc1C#Cc1ccc([N+](=O)[O-])cc1 | -262*
N/C(=N\c1nc2ccccc2o1)NC(=O)c1ccccc1 | -194*

Assay outcomes from PubChem.
